Test results reported in PubChem BioAssay (Tox21).
Records with an inconclusive call do not appear. Activity calls are given as the source filed them. Unless noted, the call rests on the fitted dose curve; in most records, active means well fitted curve in the direction sought with a large enough effect in the repeat runs; inconclusive means weak or mixed curves; inactive means no such curve, though single readings can be large; an effect the other way counts as inactive or inconclusive.

Assays:
[1] = A CellTox Green Cytotoxicity Assay to monitor cytotoxicity in HEK293 cells - 32 hour (AID 1224881); further: nearly all actives have a fitted effect of over 40% in size
Procedure, shortened: (§1)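 Each value comes from one timepoint of a single continuous run in which HEK293 cells with CellTox Green were exposed to compound for up to 40 h at 37 C, dye fluorescence rising with cell death.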

[2] = A CellTox Green Cytotoxicity Assay to monitor cytotoxicity in HepG2 cells - 32 hour (AID 1224883); further: nearly all actives have a fitted effect of over 50% in size
Procedure, shortened: (§2)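 Continuous culture of HepG2 cells with a membrane-impermeant DNA dye; rising fluorescence marks dead cells. Compound exposure lasted up to 40 h at 37 C, with reads every 8 h from 0 h.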

[3] = qHTS RealTime-Glo MT Cell Viability Assay in HEK293 cells - 24 hour (AID 1224886); further: top concentration of the series differs between compounds; nearly all actives have a fitted effect of over 50% in size
Procedure, shortened: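 Luminescence generated by NanoLuc from substrate produced by living HEK293 cells served as the viability signal. Each value reflects the reading at its stated time point during continuous 40 h compound exposure at 37 C.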

[4] = A CellTox Green Cytotoxicity Assay to monitor cytotoxicity in HEK293 cells - 16 hour (AID 1224888); further: nearly all actives have a fitted effect of over 35% in size
Procedure, shortened: as §1

[5] = qHTS RealTime-Glo MT Cell Viability Assay in HepG2 cells - 0 hour (AID 1224889); further: nearly all actives have a fitted effect of over 50% in size
Procedure, shortened: (§3)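 Tox21 10K library screened in qHTS format on HepG2 cells carrying RealTime-Glo reagents. Compounds were added after a 5 h preincubation, and the luminescent signal from continuous culture was measured repeatedly during 40 h treatment.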

[6] = A CellTox Green Cytotoxicity Assay to monitor cytotoxicity in HepG2 cells - 8 hour (AID 1224890); further: nearly all actives have a fitted effect of over 45% in size
Procedure, shortened: as §2

[7] = qHTS assay to identify small molecule antagonists of the estrogen receptor alpha (ER-alpha) signaling pathway using the BG1 cell line in the presence of 0.1 nM 17-beta-estradiol - cell viability counter screen (AID 1259241); further: nearly all actives have a fitted effect of over 40% in size
Procedure, shortened: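 Following 5 days in phenol red-free medium with charcoal-stripped serum, VM7Luc4E2 cells received test compounds alongside 0.1 nM 17beta-estradiol (final) at 37C for 22 hr. Live cells were then quantified via protease-substrate fluorescence.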

[8] = qHTS assay to identify small molecule antagonists of the androgen receptor (AR) signaling pathway using the MDA cell line in the presence of 0.5 nM R1881 - cell viability counter screen (AID 1259242); further: nearly all actives have a fitted effect of over 45% in size
Procedure, shortened: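 Fluorescence from CellTiter-Fluor, which reports protease activity of live cells, was read 30 min after reagent addition to MDA-kb2 cells that had been incubated 16 hr with compound and 0.5 nM R1881.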

[9] = molecular target: Estrogen receptor (Homo sapiens) (UniProt P03372); assay: qHTS assay to identify small molecule antagonists of the estrogen receptor alpha (ER-alpha) signaling pathway using the BG1 cell line in the presence of 0.1 nM 17-beta-estradiol (AID 1259244); further: nearly all actives have a fitted effect of over 50% in size
Estrogen receptor (Homo sapiens), sequence (P03372 whole entry, looked up): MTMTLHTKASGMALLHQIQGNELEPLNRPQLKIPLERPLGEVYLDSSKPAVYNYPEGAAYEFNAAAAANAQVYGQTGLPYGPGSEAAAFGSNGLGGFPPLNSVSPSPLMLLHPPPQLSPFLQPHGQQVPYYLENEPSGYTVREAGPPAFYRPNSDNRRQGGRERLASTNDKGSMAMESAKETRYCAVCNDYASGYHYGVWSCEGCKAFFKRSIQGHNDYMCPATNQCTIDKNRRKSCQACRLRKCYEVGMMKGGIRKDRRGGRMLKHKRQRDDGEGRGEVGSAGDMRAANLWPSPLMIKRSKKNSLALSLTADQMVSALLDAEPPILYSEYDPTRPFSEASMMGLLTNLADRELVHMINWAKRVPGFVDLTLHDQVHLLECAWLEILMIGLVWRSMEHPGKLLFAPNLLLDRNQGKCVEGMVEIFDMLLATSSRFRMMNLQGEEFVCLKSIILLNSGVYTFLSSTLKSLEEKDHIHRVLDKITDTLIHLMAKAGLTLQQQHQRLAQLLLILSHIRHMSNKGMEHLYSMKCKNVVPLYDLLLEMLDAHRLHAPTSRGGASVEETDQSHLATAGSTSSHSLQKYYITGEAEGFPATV
Procedure, shortened: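 Quantitative high-throughput screen in VM7Luc4E2 cells: compound plus 0.1 nM E2 (final), 22 h, 37C, 5% CO2; ONE-Glo added, 30 min room temperature, luminescence measured.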

[10] = qHTS assay to identify small molecule HDAC inhibitors (AID 1259364); further: top concentration of the series differs between compounds; nearly all actives have a fitted effect of over 45% in size
Procedure, shortened: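 Endogenous HDAC class I/II activity was measured in wild-type HCT-116 cells by HDAC-Glo luminescence after 2 h compound treatment.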

[11] = qHTS assay to identify small molecule HDAC inhibitors - cell viability counter screen (AID 1259365)
Procedure, shortened: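 HCT-116 wild-type, overnight attachment; 2hr drug exposure, 37C; CellTiter-Glo luminescent ATP readout after 30min RT.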

[12] = qHTS assay to identify small molecule agonists of the sonic hedgehog signaling (Shh) pathway - cell viability counter screen (AID 1259366); further: nearly all actives have a fitted effect of over 50% in size
Procedure, shortened: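 Compounds in DMSO were pin-transferred onto 3T3 Gli1-Luc cells that had settled 4hr; plates then stood 24hr at 37C and 5% CO2. One hour before the end, CellTiter-Fluor was added and fluorescence recorded.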

[13] = qHTS assay to identify small molecule antagonists of the sonic hedgehog signaling (Shh) pathway - cell viability counter screen (AID 1259367); further: nearly all actives have a fitted effect of over 55% in size
Procedure, shortened: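 After a 4 hr settling period, 3T3 Gli1-Luc cells were treated with DMSO-dissolved chemicals and conditioned medium, kept 24 hr at 37C in 5% CO2, and assayed for viability by CellTiter-Fluor fluorescence following 1 hr reagent incubation.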

[14] = qHTS assay to identify small molecule agonists of the sonic hedgehog signaling (Shh) pathway (AID 1259368; calls by dose curve;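 further: NIH/3T3-derived 3T3Gli1-Luc cells carrying a stable Gli1-driven firefly luciferase reporter; series mostly up to about 92 µM; nearly all actives have a fitted effect of over 15% in size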)
Procedure, shortened: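 Luminescent signal was taken as a measure of Gli1-controlled luciferase expression in stably transfected NIH/3T3-derived cells that had been treated for 24 hr with compounds delivered in DMSO.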

[15] = qHTS RealTime-Glo MT Cell Viability Assay in HepG2 cells - 16 hour (AID 1224885); further: nearly all actives have a fitted effect of over 50% in size
Procedure, shortened: as §3

[16] = qHTS RealTime-Glo MT Cell Viability Assay in HEK293 cells - 8 hour (AID 1224887)
Procedure, shortened: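 qHTS format; HEK293 cells with NanoLuc/prosubstrate reagent, 37 C/5% CO2 for 5 h pre-dosing; compounds 23 nL in DMSO; luminescence at each time point reflects viable cells.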

[17] = molecular target: Androgen receptor (Homo sapiens) (UniProt P10275); assay: qHTS assay to identify small molecule antagonists of the androgen receptor (AR) signaling pathway using the MDA cell line in the presence of 0.5 nM R1881 (AID 1259243); further: nearly all actives have a fitted effect of over 50% in size
Androgen receptor (Homo sapiens), sequence (P10275 whole entry, looked up): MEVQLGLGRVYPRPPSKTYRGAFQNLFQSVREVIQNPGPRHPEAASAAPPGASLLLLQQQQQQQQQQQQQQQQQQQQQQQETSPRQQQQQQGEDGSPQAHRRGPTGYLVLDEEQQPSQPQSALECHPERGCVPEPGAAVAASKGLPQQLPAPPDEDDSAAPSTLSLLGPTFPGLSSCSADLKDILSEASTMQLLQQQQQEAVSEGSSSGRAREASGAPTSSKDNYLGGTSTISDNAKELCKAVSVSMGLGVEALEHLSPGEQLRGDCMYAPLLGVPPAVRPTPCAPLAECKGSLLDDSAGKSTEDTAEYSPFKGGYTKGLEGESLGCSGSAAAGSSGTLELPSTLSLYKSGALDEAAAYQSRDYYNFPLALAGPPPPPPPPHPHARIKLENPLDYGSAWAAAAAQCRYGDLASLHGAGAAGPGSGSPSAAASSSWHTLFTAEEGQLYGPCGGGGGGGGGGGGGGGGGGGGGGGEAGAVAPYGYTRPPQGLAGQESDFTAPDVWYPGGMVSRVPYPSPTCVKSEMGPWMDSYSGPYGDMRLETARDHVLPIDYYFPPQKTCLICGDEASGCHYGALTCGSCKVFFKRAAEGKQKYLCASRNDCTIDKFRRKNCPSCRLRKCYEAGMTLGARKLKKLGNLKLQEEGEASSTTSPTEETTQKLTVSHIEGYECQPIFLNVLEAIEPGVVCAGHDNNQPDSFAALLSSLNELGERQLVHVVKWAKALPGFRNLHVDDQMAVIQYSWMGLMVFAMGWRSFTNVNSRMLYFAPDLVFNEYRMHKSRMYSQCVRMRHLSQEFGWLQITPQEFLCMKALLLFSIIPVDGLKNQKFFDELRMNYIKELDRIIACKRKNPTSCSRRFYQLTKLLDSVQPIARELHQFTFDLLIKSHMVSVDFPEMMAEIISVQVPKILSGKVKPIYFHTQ
Procedure, shortened: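 Inhibition of R1881 (0.5 nM final) induced reporter signal was measured in human MDA-kb2 cells; note the MMTV promoter also responds to GR. Exposure lasted 16 hr at 37C.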

[18] = A CellTox Green Cytotoxicity Assay to monitor cytotoxicity in HEK293 cells - 8 hour (AID 1224884); further: nearly all actives have a fitted effect of over 35% in size
Procedure, shortened: as §1

[19] = qHTS assay to identify small molecule phospholipidosis (PLD) inducers (AID 1259344; active means well fitted curve in the direction sought with a large enough effect; an effect the other way counts as inactive or inconclusive)
Procedure, shortened: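 HepG2 cells grown on collagen I take up LipidTOX Red while exposed to compound for 24 h; after fixation they are imaged at 20x and pit metrics are extracted.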

Measured: Potency

CCNc1nc(NCC)nc(SC)n1
inactive: [1] | [2] | [3] | [4] | [5] | [6] | [7] | [8] | [9] | [10] | [11] | [12] | [13] | [14]

COC[C@@H](NC(C)=O)C(=O)NCc1ccccc1
inactive: [1] | [2] | [15] | [3] | [16] | [4] | [5] | [6] | [7] | [8] | [17] | [10] | [11] | [12] | [13] | [14]

CCCCOC(C)=O
inactive: [1] | [2] | [18] | [15] | [3] | [4] | [5] | [6] | [7] | [8] | [9] | [10] | [11] | [12] | [13] | [14]

C=CCC1(C(C)CC)C(=O)NC(=O)NC1=O (centres undefined)
inactive: [1] | [2] | [18] | [15] | [3] | [4] | [5] | [6] | [7] | [8] | [9] | [10] | [11] | [12] | [13] | [14]

CCCC[N+](=O)[O-]
inactive: [2] | [18] | [15] | [3] | [16] | [5] | [6] | [7] | [8] | [9] | [11] | [12] | [13]

CCOC(=O)COc1ccc(Cl)cc1Cl
inactive: [1] | [2] | [18] | [15] | [3] | [16] | [5] | [6] | [7] | [8] | [10] | [11] | [12] | [13] | [14]

CN(C)CCN(C)C
inactive: [1] | [15] | [3] | [16] | [4] | [5] | [6] | [7] | [8] | [9] | [10] | [11] | [12] | [13] | [14]

CC[C@@H](CO)NC(=O)[C@@H]1C=C2c3cccc4c3c(cn4C)C[C@H]2N(C)C1
inactive: [1] | [2] | [18] | [3] | [16] | [4] | [5] | [6] | [7] | [8] | [9] | [19] | [12] | [13] | [14]

COP(=O)(OC)O/C(C)=C/C(=O)N(C)C
inactive: [1] | [2] | [18] | [15] | [3] | [16] | [5] | [6] | [7] | [8] | [9] | [10] | [11] | [12] | [13]

CCc1cc(OC)c(C[C@H](C)N)cc1OC
inactive: [1] | [2] | [3] | [16] | [4] | [5] | [6] | [7] | [8] | [19] | [10] | [11] | [13] | [14]
